Active and inactive are the calls of the source. How the source made its calls: active means hit-call score of the fitted dose curve at least 0.9, where 1 is the maximum; inactive means score below 0.9.
Read-out: Cyclin Dependent Kinase Inhibitor 1A (CDKN1A), CDKN1A (gene 1026)
Assay: LTEA_HepaRG_CDKN1A: Life Technologies and Expression Analysis (LTEA) Assay for Cyclin Dependent Kinase Inhibitor 1A (CDKN1A) using HepaRG (AID 2283450)
Settings: mRNA level, 48 h; actives raise or lower the signal
Outline: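 HepaRG, 48 h dosing, 8-pt half-log series from 100 uM top, 0.5% DMSO vehicle, duplicates. Readout: TaqMan qRT-PCR of CDKN1A transcript, housekeeping-normalized (ACTB, GAPDH, POLR2A). Up/down curve fit relative to DMSO.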

SMILES | outcome | AC50
CCN(CC)CCOc1ccc(C(=C(Cl)c2ccccc2)c2ccccc2)cc1 | inactive | 
CCC(C)N(C)C(=O)c1cc2ccccc2c(-c2ccccc2Cl)n1 (centres undefined) | inactive | 
O=C(O)c1[nH]n(-c2ccc(S(=O)(=O)O)cc2)c(=O)c1N=Nc1ccc(S(=O)(=O)O)cc1 | inactive | 
CO[C@@H]1COCC[C@@H]1N[C@@H]1CC[C@@](C(=O)N2CCc3ncc(C(F)(F)F)cc3C2)(C(C)C)C1 | inactive | 
CC(=O)OC1CC(C)OC(C)O1 (centres undefined) | inactive | 
CCCCCCC(CCCCCCCCCCC(=O)OCC(COC(C)=O)OC(C)=O)OC(C)=O (centres undefined) | inactive | 
CN(C)CCCN1c2ccccc2Sc2ccc(Cl)cc21 |  | 50 µM (active)
O=C(O)CN(CC(=O)O)CC(=O)O | inactive | 
Cc1ccc(-c2cc(C(F)(F)F)nn2-c2ccc(S(N)(=O)=O)cc2)cc1 | inactive | 
N[C@@H](Cc1c[nH]c2ccccc12)C(=O)O | inactive | 
CCCCOC(=O)CCCCC(=O)OCCCC | inactive | 
C#CC(O)C(CC)CCCC (centres undefined) | inactive | 
CCCCCCCCCC[N+](C)(C)[O-] | inactive | 
O=C1c2c(O)cccc2Cc2cccc(O)c21 | inactive | 
CCCCCCCC(=O)OC | inactive | 
NC(=Nc1ccccc1)Nc1ccccc1 | inactive | 
O=C(N[C@@H](c1ccccc1)[C@@H]1CCCCN1)c1cccc(C(F)(F)F)c1Cl | inactive | 
COc1ccc(C(=O)Nc2nc3ccccc3c(NCc3ccccc3)c2C#N)cc1 |  | 26.3 µM (active)
O=C(O)CC(O)(CC(=O)O)C(=O)O | inactive | 
S=c1[nH]c2ccccc2s1 | inactive | 
O=C1NC(=O)C(c2ccccc2)(c2ccccc2)N1 | inactive | 
O=C(Oc1ccccc1)c1cccc(C(=O)Oc2ccccc2)c1 | inactive | 
CC1=C(C)S(=O)(=O)CCS1(=O)=O |  | 85.4 µM (active)
CC(C)OC(=O)C(C)(C)Oc1ccc(C(=O)c2ccc(Cl)cc2)cc1 | inactive | 
CC(COCC(C)OC(=O)c1ccccc1)OC(=O)c1ccccc1 (centres undefined) | inactive | 
CCCCc1nc2cccnc2n1Cc1ccc(-c2ccccc2-c2nnn[nH]2)cc1 | inactive | 
CC(=O)O[C@]1(C(C)=O)CC[C@H]2[C@@H]3C=C(Cl)C4=CC(=O)[C@@H]5C[C@@H]5[C@]4(C)[C@H]3CC[C@@]21C | inactive | 
Oc1ccccc1O | inactive | 
O=C1OC(c2ccc(O)cc2)(c2ccc(O)cc2)c2ccccc21 | inactive | 
C=CCc1ccc(OC)c(OC)c1 | inactive | 

Read-out: Cyclin D1 (CCND1), CCND1 (gene 595)
Assay: LTEA_HepaRG_CCND1: Life Technologies and Expression Analysis (LTEA) Assay for Cyclin D1 (CCND1) using HepaRG (AID 2283451);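 on AC50: differentiated human HepaRG liver cells in serum-free induction medium; TaqMan qRT-PCR transcript level normalised to ACTB GAPDH and POLR2A housekeeping genes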
Settings: mRNA level, 48 h; actives raise or lower the signal
Outline: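 qRT-PCR (Fluidigm 96.96 array) read-out of transcript level, housekeeping-normalized (ACTB/GAPDH/POLR2A). HepaRG cells, 48 h chemical exposure, 8-point half-log series from 100 uM, 0.5% DMSO vehicle; gain or loss relative to DMSO baseline.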

SMILES | outcome | AC50
CCN(CC)CCOc1ccc(C(=C(Cl)c2ccccc2)c2ccccc2)cc1 | inactive | 
CCC(C)N(C)C(=O)c1cc2ccccc2c(-c2ccccc2Cl)n1 (centres undefined) | inactive | 
O=C(O)c1[nH]n(-c2ccc(S(=O)(=O)O)cc2)c(=O)c1N=Nc1ccc(S(=O)(=O)O)cc1 | inactive | 
CO[C@@H]1COCC[C@@H]1N[C@@H]1CC[C@@](C(=O)N2CCc3ncc(C(F)(F)F)cc3C2)(C(C)C)C1 | inactive | 
CC(=O)OC1CC(C)OC(C)O1 (centres undefined) | inactive | 
CCCCCCC(CCCCCCCCCCC(=O)OCC(COC(C)=O)OC(C)=O)OC(C)=O (centres undefined) | inactive | 
CN(C)CCCN1c2ccccc2Sc2ccc(Cl)cc21 |  | 50 µM (active)
O=C(O)CN(CC(=O)O)CC(=O)O | inactive | 
Cc1ccc(-c2cc(C(F)(F)F)nn2-c2ccc(S(N)(=O)=O)cc2)cc1 | inactive | 
N[C@@H](Cc1c[nH]c2ccccc12)C(=O)O | inactive | 
CCCCOC(=O)CCCCC(=O)OCCCC | inactive | 
C#CC(O)C(CC)CCCC (centres undefined) | inactive | 
CCCCCCCCCC[N+](C)(C)[O-] | inactive | 
O=C1c2c(O)cccc2Cc2cccc(O)c21 | inactive | 
CCCCCCCC(=O)OC | inactive | 
NC(=Nc1ccccc1)Nc1ccccc1 | inactive | 
O=C(N[C@@H](c1ccccc1)[C@@H]1CCCCN1)c1cccc(C(F)(F)F)c1Cl |  | 16.6 µM (active)
COc1ccc(C(=O)Nc2nc3ccccc3c(NCc3ccccc3)c2C#N)cc1 |  | 16.8 µM (active)
O=C(O)CC(O)(CC(=O)O)C(=O)O | inactive | 
S=c1[nH]c2ccccc2s1 | inactive | 
O=C1NC(=O)C(c2ccccc2)(c2ccccc2)N1 | inactive | 
O=C(Oc1ccccc1)c1cccc(C(=O)Oc2ccccc2)c1 | inactive | 
CC1=C(C)S(=O)(=O)CCS1(=O)=O | inactive | 
CC(C)OC(=O)C(C)(C)Oc1ccc(C(=O)c2ccc(Cl)cc2)cc1 | inactive | 
CC(COCC(C)OC(=O)c1ccccc1)OC(=O)c1ccccc1 (centres undefined) | inactive | 
CCCCc1nc2cccnc2n1Cc1ccc(-c2ccccc2-c2nnn[nH]2)cc1 | inactive | 
CC(=O)O[C@]1(C(C)=O)CC[C@H]2[C@@H]3C=C(Cl)C4=CC(=O)[C@@H]5C[C@@H]5[C@]4(C)[C@H]3CC[C@@]21C | inactive | 
Oc1ccccc1O | inactive | 
O=C1OC(c2ccc(O)cc2)(c2ccc(O)cc2)c2ccccc21 |  | 78.7 µM (active)
C=CCc1ccc(OC)c(OC)c1 | inactive | 

Read-out: catalase (CAT), CAT (gene 847)
Assay: LTEA_HepaRG_CAT: Life Technologies and Expression Analysis (LTEA) Assay for catalase (CAT) using HepaRG (AID 2283452)
Settings: mRNA level, 48 h; actives raise or lower the signal
Outline: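 Differentiated HepaRG cells in serum-free induction medium were dosed 48 h in duplicate, eight half-log concentrations from 100 uM in 0.5% DMSO. Transcript measured by TaqMan qRT-PCR, normalised to ACTB/GAPDH/POLR2A, fitted bidirectionally against DMSO.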

SMILES | AC50 | outcome
CCN(CC)CCOc1ccc(C(=C(Cl)c2ccccc2)c2ccccc2)cc1 | 42 µM (active) | 
CCC(C)N(C)C(=O)c1cc2ccccc2c(-c2ccccc2Cl)n1 (centres undefined) |  | inactive
O=C(O)c1[nH]n(-c2ccc(S(=O)(=O)O)cc2)c(=O)c1N=Nc1ccc(S(=O)(=O)O)cc1 |  | inactive
CO[C@@H]1COCC[C@@H]1N[C@@H]1CC[C@@](C(=O)N2CCc3ncc(C(F)(F)F)cc3C2)(C(C)C)C1 |  | inactive
CC(=O)OC1CC(C)OC(C)O1 (centres undefined) |  | inactive
CCCCCCC(CCCCCCCCCCC(=O)OCC(COC(C)=O)OC(C)=O)OC(C)=O (centres undefined) |  | inactive
CN(C)CCCN1c2ccccc2Sc2ccc(Cl)cc21 | 50 µM (active) | 
O=C(O)CN(CC(=O)O)CC(=O)O |  | inactive
Cc1ccc(-c2cc(C(F)(F)F)nn2-c2ccc(S(N)(=O)=O)cc2)cc1 | 83.6 µM (active) | 
N[C@@H](Cc1c[nH]c2ccccc12)C(=O)O |  | inactive
CCCCOC(=O)CCCCC(=O)OCCCC |  | inactive
C#CC(O)C(CC)CCCC (centres undefined) |  | inactive
CCCCCCCCCC[N+](C)(C)[O-] |  | inactive
O=C1c2c(O)cccc2Cc2cccc(O)c21 |  | inactive
CCCCCCCC(=O)OC |  | inactive
NC(=Nc1ccccc1)Nc1ccccc1 |  | inactive
O=C(N[C@@H](c1ccccc1)[C@@H]1CCCCN1)c1cccc(C(F)(F)F)c1Cl | 56.7 µM (active) | 
COc1ccc(C(=O)Nc2nc3ccccc3c(NCc3ccccc3)c2C#N)cc1 | 18.7 µM (active) | 
O=C(O)CC(O)(CC(=O)O)C(=O)O |  | inactive
S=c1[nH]c2ccccc2s1 |  | inactive
O=C1NC(=O)C(c2ccccc2)(c2ccccc2)N1 |  | inactive
O=C(Oc1ccccc1)c1cccc(C(=O)Oc2ccccc2)c1 |  | inactive
CC1=C(C)S(=O)(=O)CCS1(=O)=O |  | inactive
CC(C)OC(=O)C(C)(C)Oc1ccc(C(=O)c2ccc(Cl)cc2)cc1 |  | inactive
CC(COCC(C)OC(=O)c1ccccc1)OC(=O)c1ccccc1 (centres undefined) |  | inactive
CC(=O)O[C@]1(C(C)=O)CC[C@H]2[C@@H]3C=C(Cl)C4=CC(=O)[C@@H]5C[C@@H]5[C@]4(C)[C@H]3CC[C@@]21C | 50 µM (active) | 
Oc1ccccc1O |  | inactive
O=C1OC(c2ccc(O)cc2)(c2ccc(O)cc2)c2ccccc21 | 69.2 µM (active) | 
C=CCc1ccc(OC)c(OC)c1 |  | inactive
